Screens as filed in PubChem.
GPR151 ag = activators of human GPR151, primary screen, cell-based, PathHunter beta-arrestin, luminescence. actives 1% (n = 650,000). PathHunter beta-arrestin GPR151 cells. activation, % at 11.2 µM. G-protein coupled receptor 151 (Homo sapiens), Q8TDV0; in the data active = activation above about 4.9%
MITF inh = MITF inhibitors, primary screen, biochemical, AlphaScreen, human; Microphthalmia-associated transcription factor (Homo sapiens), O75030; AlphaScreen MITF homodimerization, bead proximity signal; inhibition, % at 2.6 µM; actives 0.91% (n = 650,000); in the data active = inhibition above about 50%
TEAD-YAP block = TEAD-YAP interaction inhibition, primary screen, TEAD-YAP interaction inhibitor project, luminescence, HEK-TIYL cells | actives 1.4% (n = 640,000) | TEAD-Gal4/YAP UAS-luciferase luminescence | inhibition, % at 9.12 µM; in the data active = inhibition above about 32%
FBW7 act = FBW7 E3 ligase activators, primary screen, biochemical, AlphaScreen, human; F-box/WD repeat-containing protein 7 (Homo sapiens), Q969H0; AlphaScreen FBW7–phospho-cyclin E peptide binding, activator screen; normalized activity (activation), % at 26.1 µM; actives 0.13% (n = 650,000); AID 1259310, 2017; in the data active = normalized activity above about 1.9%;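 also: purified mutant Fbw7 with reduced substrate affinity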
Target sequence (Q969H0 whole entry, looked up): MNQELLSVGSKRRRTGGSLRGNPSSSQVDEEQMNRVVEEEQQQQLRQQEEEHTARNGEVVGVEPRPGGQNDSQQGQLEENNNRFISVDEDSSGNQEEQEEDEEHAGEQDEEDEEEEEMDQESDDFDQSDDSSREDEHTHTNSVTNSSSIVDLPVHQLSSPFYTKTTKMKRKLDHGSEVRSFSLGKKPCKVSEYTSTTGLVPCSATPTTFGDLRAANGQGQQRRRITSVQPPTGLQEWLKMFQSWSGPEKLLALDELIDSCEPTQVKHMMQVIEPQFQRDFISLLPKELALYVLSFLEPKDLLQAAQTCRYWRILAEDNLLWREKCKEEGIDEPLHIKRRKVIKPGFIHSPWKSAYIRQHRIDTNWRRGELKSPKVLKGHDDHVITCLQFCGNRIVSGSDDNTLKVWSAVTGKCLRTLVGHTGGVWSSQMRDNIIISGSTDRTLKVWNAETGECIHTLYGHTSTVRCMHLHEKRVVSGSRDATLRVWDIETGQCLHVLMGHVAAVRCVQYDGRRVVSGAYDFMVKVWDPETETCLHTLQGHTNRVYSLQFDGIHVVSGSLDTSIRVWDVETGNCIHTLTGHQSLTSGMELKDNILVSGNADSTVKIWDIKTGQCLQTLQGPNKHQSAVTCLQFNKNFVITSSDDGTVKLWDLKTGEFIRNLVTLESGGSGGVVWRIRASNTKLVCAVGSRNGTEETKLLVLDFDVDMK
Large screens that a line does not name were inactive. This is a sample that favours compounds with a hit; in the whole collection about 3.5% have one here.

c1ccc(Nc2nc(NCCN3CCOCC3)c3ncn(C4CCCCC4)c3n2)cc1	none
COc1cccc(-c2cc(C(=O)Nc3cccc(O)c3)no2)c1	TEAD-YAP block 89
Cc1[nH]c2ccc(OC(F)(F)F)cc2c1CCNC(=O)c1cc([N+](=O)[O-])ccc1Cl	TEAD-YAP block 66
C/C(=N\N=C(/N)SC1CC(=O)N(c2ccc(C(=O)O)cc2)C1=O)c1ccc(F)cc1 (centres undefined)	none
COc1ccccc1CC(=O)Nc1cc(OC)c(OC)cc1C(=O)O	none
O=C(O)/C=C\C(=O)Nc1ccc2cn[nH]c2c1	TEAD-YAP block 47.0
CN(C)c1ccc(C(O)Cc2nc3ccccc3n2C)cc1 (centres undefined)	TEAD-YAP block 95
COc1ccc(-c2cc(=O)c3cc(O)ccc3o2)cc1OC	none
CCCCCc1c(C)c2ccc(OC(C)=O)cc2oc1=O	none
O=[N+]([O-])c1ccc(NC2CCCCC2)nc1	none
COc1ccc(OC)c(CN2CCCC(C(=O)NN)C2)c1 (centres undefined)	none
O=C(Nc1ccc(S(=O)(=O)NCCc2ccccc2)cc1)c1ccccc1F	none
Cc1cc(C)nc(NN2C(=O)/C(=C/c3ccc(N(C)C)cc3)SC2=S)n1	none
COc1cccc(C(=O)Nc2cccc(OC(=O)c3ccc(C)c(S(=O)(=O)N4CCOCC4)c3)c2)c1	TEAD-YAP block 36
Cc1ccc(C(Nc2cc(Cl)ncn2)C(F)(F)F)cc1 (centres undefined)	TEAD-YAP block 33.7
N/C(=N\N=C/c1ccc([N+](=O)[O-])cc1)N/N=C\c1ccc([N+](=O)[O-])cc1	FBW7 act 4.3
COc1ccc(OC(=O)c2ccc(N(C)S(=O)(=O)c3ccccc3)cc2)cc1	none
O=C(Nc1nnc(-c2cccc([N+](=O)[O-])c2)s1)c1c(F)cccc1F	none
Cc1ccc(Cl)cc1N1CCN(c2c(-c3ccc4c(c3)OCC(=O)N4)c(=O)c2=O)CC1	TEAD-YAP block 61.1
Cc1cc(C)cc(CN2CCN(c3ccc4c(c3)OCO4)C2=O)c1	none
Cc1cc(N2CCN(c3cccc(Cl)c3)CC2)n2ncnc2n1	none
CCn1c2ccccc2c2cc(CN3CCN(Cc4cc(OC)c(O)c(OC)c4)CC3)ccc21	none
CCCCC(=O)NC(c1ccc2c(c1)OCO2)c1cc(Cl)c2cccnc2c1O (centres undefined)	none
CC(=O)c1cccc(-c2ncc(C(=O)Nc3ccc(Oc4ccccc4)cc3)s2)c1	none
COc1ccc(OC)c(CC(=O)N2CCc3nc(N4CCCCC4)[nH]c(=O)c3C2)c1	TEAD-YAP block 50
O=C(O)C1CCCN(C(=O)c2cccs2)C1 (centres undefined)	none
CNCCCCOc1c(C)cc(Br)cc1C	none
COc1ccc(C(=O)NC(=S)Nc2cccc(OC)c2)cc1	none
CCOC(=O)c1[nH]c2c(c1C)C(=O)CC(c1cccs1)C2 (centres undefined)	TEAD-YAP block 52
Cc1nc2nc(CC(=O)NCc3ccccc3)nn2c(C)c1Cc1cccc(Cl)c1	TEAD-YAP block 55
CSc1ccccc1C(=O)Nc1nc2cc(C)cc(C)c2s1	none
CCCN(CCC)S(=O)(=O)c1ccc(C)c(C)c1	none
CNC(=O)/C(C#N)=C/c1c(Oc2cc(C)ccc2C(C)C)nc2ccccn2c1=O	TEAD-YAP block 34
O=C(CCCn1sc2ccccc2c1=O)NCc1cccnc1	none
O=C(Nc1cccc(-c2nc3ccccc3[nH]2)c1)c1cccc2nccnc12	TEAD-YAP block 33.8
CC(O)CNCC(O)COc1cc(Cl)ccc1Cl (centres undefined)	none
COc1ccc(/C=C2\SC(=S)NC2=O)cc1O	none
CCOC(=O)c1c(-c2ccco2)csc1NC(=O)CN1CCN(C)CC1	none
COc1ccc(C(=O)NC(=S)Nc2cccc(NC(=O)c3ccco3)c2)cc1	TEAD-YAP block 33.5
COc1ccc(-n2nnnc2C2(Nc3cccc(Cl)c3)CCCCC2)cc1	TEAD-YAP block 48.4
N#Cc1ccccc1NC(=O)/C=C/c1ccccc1	none
Cc1cccc(Nc2ccc([N+](=O)[O-])cc2S(N)(=O)=O)c1	TEAD-YAP block 36
CCOc1ccc(/C=C2\NC(=S)N(C)C2=O)c(OCC)c1	none
CCOC(=O)c1[nH]c2c(c1C)C(=O)CC(c1ccco1)C2 (centres undefined)	TEAD-YAP block 58.4
CCc1cccc(NS(=O)(=O)c2ccc3c(c2)n(C)c(=O)n3C)c1	none
O=C(Nc1cccc(O)c1)c1cc(-c2ccc3c(c2)OCO3)on1	TEAD-YAP block 97.2
N#CC1=C(N)OC2=C(C(=O)CCC2)C1c1cn[nH]c1-c1ccc(F)cc1 (centres undefined)	none
COc1cccc(C2CC(c3c(O)cc(C)oc3=O)=NCCS2)c1OC (centres undefined)	TEAD-YAP block 42
COc1cc(CNCCO)cc(Cl)c1OCc1ccc(Cl)cc1	none
O=C1C=CC2=C3c4cc(O)c(O)cc4CC3(O)COC2=C1O (centres undefined)	MITF inh 92
CCOc1cc([N+](=O)[O-])cc(/C=N/NC(=O)c2cc(C(C)(C)C)[nH]n2)c1O	MITF inh 66
O=C(O)c1cc(S(=O)(=O)Nc2ccc(O)cc2)ccc1O	none
CC(=O)Nc1ccc(Nc2nc(-c3c(C)nn(C)c3C)nc3c2ncn3-c2ccsc2)cc1	TEAD-YAP block 44
COc1cc2c(cc1OC)C(C(=O)N1CCCCC1)C1c3ccccc3CCN1C2=O (centres undefined)	FBW7 act 1.9
c1ccc2c(OCCCCN3CCOCC3)cccc2c1	none
O=C(Nc1ccc(N2CCCCC2)cc1)c1ccc(Cl)c([N+](=O)[O-])c1	TEAD-YAP block 42.8
O=[N+]([O-])c1ccc(NC(=S)NC2CCN(Cc3ccccc3)CC2)cc1	TEAD-YAP block 34
C/C(O)=C1/C(=O)[C@@H]2[C@H]3c4c[nH]c5cccc(c45)CC3C(C)(C)N2C1=O (some centres undefined)	none
Cc1ccc2nc(NC(=O)c3ccco3)sc2c1	TEAD-YAP block 78.3
CCCCC[C@@H](O)/C=C/[C@H]1C(=O)C[C@H](O)[C@@H]1C/C=C\CCCC(=O)O	none (no result: TEAD-YAP block, FBW7 act)
O=C(N/N=C/c1cccc(O)c1O)c1ccccn1	MITF inh 81.4
